As usually defined, the AC50 is the concentration giving half of the maximal activity seen.

Molecules are shown by their SMILES. Records with an inconclusive call do not appear. Active and inactive are the calls of the source. How the source made its calls: active means hit-call score of the fitted dose curve at least 0.9, where 1 is the maximum; inconclusive means response in the unintended direction; inactive means score below 0.9.

Cellular tumor antigen p53 (Homo sapiens), sequence (P04637 whole entry, looked up): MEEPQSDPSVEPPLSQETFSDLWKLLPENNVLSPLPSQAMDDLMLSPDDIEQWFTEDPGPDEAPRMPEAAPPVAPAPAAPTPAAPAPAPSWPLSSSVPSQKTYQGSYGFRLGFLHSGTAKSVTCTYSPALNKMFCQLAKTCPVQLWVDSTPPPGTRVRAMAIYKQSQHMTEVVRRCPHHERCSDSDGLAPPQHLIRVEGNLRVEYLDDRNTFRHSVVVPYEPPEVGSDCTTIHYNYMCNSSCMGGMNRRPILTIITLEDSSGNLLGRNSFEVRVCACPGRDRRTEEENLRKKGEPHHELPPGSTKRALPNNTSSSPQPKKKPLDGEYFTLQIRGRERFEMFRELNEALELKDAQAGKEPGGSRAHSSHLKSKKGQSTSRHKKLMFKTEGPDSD

This assay has as its target Cellular tumor antigen p53 (Homo sapiens) (UniProt P04637). In words: TOX21_p53_BLA_p5_ratio: Tox21 HCT-116 p53 Agonism Beta-lactamase Assay, Ratio, Phase 5 (AID 2283599). In a few lines:
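HCT-116 cells carrying a p53-inducible beta-lactamase reporter were seeded at 4000 cells/well and dosed after 5 h with compound in DMSO (217-fold dilution). After 16 h at 37C, CCF4-AM substrate was added for 2 h, and the 460/530 nm emission ratio was scored as gain-of-signal versus DMSO.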
Consider `Fc1ccc(C(OCCN2CCN(CCCc3ccccc3)CC2)c2ccc(F)cc2)cc1`, for which the AC50 was 40.4 µM (active). In the case of `C[C@@H](Cc1ccccc1)NCCC(c1ccccc1)c1ccccc1`, the result was inactive.

As for `CC(=O)CCC(C)=O`, the outcome was inactive. With `CCCCc1c(C)nc(NCC)[nH]c1=O`, the result was inactive. Still for that read-out and setting: then `NNC(=O)c1ccccc1`, with “inactive”; and `CC(C)c1ccc(NC(=O)N(C)C)cc1`, with “inactive”.

For the compound `C[C@@H]1O[C@@H](O[C@@H]2C=C3CC[C@@H]4[C@H](CC[C@]5(C)[C@@H](c6ccc(=O)oc6)CC[C@]45O)[C@@]3(C)CC2)[C@H](O)[C@H](O)[C@H]1O`, the result was inactive. Same read-out and setting: in the case of `CC(C)C[C@H]1C(=O)N2CCC[C@H]2[C@]2(O)O[C@](NC(=O)[C@@H]3C[C@@H]4c5cccc6[nH]cc(c56)C[C@H]4N(C)C3)(C(C)C)C(=O)N12` it was “inactive”; in that of `Cc1nnc2n1-c1sc(CCC(=O)N3CCOCC3)cc1C(c1ccccc1Cl)=NC2`, “inactive”. Same read-out and setting: then `C[C@H]1CC[C@]2(NC1)O[C@H]1C[C@H]3[C@@H]4CC[C@H]5C[C@@H](O)CC[C@]5(C)[C@H]4CC[C@]3(C)[C@H]1[C@@H]2C`, with “inactive”; and `NC(=O)CS(=O)C(c1ccccc1)c1ccccc1` (configuration not stated), with “inactive”; and `CCCN(CC1CC1)c1c([N+](=O)[O-])cc(C(F)(F)F)cc1[N+](=O)[O-]`, with “inactive”. The same measure, in the same setting: in the case of `ClCc1ccccc1` it was “inactive”; in that of `CC(Cc1ccccc1)NCc1ccccc1Cl` (configuration not stated), “inactive”; in that of `COC(C)(C)CCCC(C)C/C=C/C(C)=C/C(=O)OC(C)C` (configuration not stated), “inactive”. Take `CCC1(c2ccccc2)C(=O)NC(=O)N(C(=O)c2ccccc2)C1=O` (configuration not stated): the outcome was inactive. On the same count and under the same terms, in the case of `S=C=NCCc1ccccc1` it was “inactive”.

With `Brc1ccc(Oc2cc(Br)c(Br)cc2Br)c(Br)c1`, the outcome was inactive. As for `c1ccc(C2(N3CCCC3)CCCCC2)cc1`, the outcome was inactive. On the same count and under the same terms, in the case of `N#CCc1ccccc1` it was “inactive”. In the case of `F/C(COc1ccc2c(c1)[nH]c1ccccc12)=C1/CN2CCC1CC2`, the outcome was inactive.

With `O=C(CCl)C(Cl)Cl`, the concentration at half-maximal activity (AC50) is 29 µM (active). For `O=C(N/N=C/c1ccc([N+](=O)[O-])o1)c1cc([N+](=O)[O-])cc([N+](=O)[O-])c1O`, the result was inactive. Still for that read-out and setting: then `O=C(OCCN1CCCCC1)C(O)(c1ccccc1)c1ccccc1`, with “inactive”; and `CCOS(C)(=O)=O`, with “inactive”; and `O=C(O)c1nn(Cc2ccc(Cl)cc2Cl)c2ccccc12`, with “inactive”. As to `C=CC(C)=O`, the result was inactive.

Turning to `O=CC=Cc1ccccc1`, the outcome was inactive. Still for that read-out and setting: in the case of `COc1ccc2c(c1OC)C(=O)O[C@@H]2[C@H]1c2cc3c(cc2CCN1C)OCO3` it was “inactive”. On to `CC(=O)O[C@H]1C[C@H](O[C@H]2[C@@H](O)C[C@H](O[C@H]3[C@@H](O)C[C@H](OC4CC[C@@]5(C)[C@H](CC[C@@H]6[C@@H]5CC[C@]5(C)[C@@H](C7=CC(=O)OC7)CC[C@]65O)C4)O[C@@H]3C)O[C@@H]2C)O[C@H](C)[C@H]1O[C@@H]1O[C@H](CO)[C@@H](O)[C@H](O)[C@H]1O` (some centres not stated), for which the outcome was inactive. Still for that read-out and setting: then `CSCCCN=C=S`, with “inactive”. The same measure, in the same setting: in the case of `C[C@]12CC[C@H]3[C@@H](CCC4=CC(=O)CC[C@@]43C)[C@@H]1CC[C@@H]2OC(=O)CCc1ccccc1` it was “inactive”.

The values above are taken from PubChem BioAssay (EPA / NIEHS).
